Pol kappa inh = blocks human DNA polymerase kappa activity | Q9UBT6 | purified Pol kappa, fluorescent DNA synthesis assay, 10 min | Potency, µM (series often up to 107 µM), for inactives: at the top dose activity, negative = inhibition, usual class: inhibitors | actives 0.53% (n = 400,000) | AID 588579; also: % is scaled to controls: 0 for no effect and ±100 for the full control effect
Target sequence (Q9UBT6 whole entry, looked up): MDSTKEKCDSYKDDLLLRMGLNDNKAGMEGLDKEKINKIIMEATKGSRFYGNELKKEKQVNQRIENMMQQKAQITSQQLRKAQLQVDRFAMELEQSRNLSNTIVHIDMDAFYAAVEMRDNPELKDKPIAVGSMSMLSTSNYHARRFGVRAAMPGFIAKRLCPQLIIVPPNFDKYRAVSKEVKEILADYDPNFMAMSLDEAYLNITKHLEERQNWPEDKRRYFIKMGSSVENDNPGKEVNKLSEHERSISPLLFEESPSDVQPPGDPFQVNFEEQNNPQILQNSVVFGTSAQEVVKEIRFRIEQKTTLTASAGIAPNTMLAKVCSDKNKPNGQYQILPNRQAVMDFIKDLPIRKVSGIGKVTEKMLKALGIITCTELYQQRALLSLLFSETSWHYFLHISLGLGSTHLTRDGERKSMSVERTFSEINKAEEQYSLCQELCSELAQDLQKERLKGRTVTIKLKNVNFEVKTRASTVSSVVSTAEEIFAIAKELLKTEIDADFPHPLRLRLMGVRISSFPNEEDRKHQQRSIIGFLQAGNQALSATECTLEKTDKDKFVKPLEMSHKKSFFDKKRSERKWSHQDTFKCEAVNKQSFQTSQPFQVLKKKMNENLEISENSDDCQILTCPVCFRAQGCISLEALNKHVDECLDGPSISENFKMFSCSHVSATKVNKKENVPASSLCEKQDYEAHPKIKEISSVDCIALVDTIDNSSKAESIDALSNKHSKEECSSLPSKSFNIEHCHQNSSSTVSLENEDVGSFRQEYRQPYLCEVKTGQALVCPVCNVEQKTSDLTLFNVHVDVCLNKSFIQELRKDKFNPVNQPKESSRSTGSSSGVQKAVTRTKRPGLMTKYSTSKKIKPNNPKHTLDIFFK
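Fluorescent qHTS in 1536-well format: enzyme (10 nM) and compound sat 15 min at room temperature before 50 nM substrate (final) was added. Signal taken at 0 and 10 min; no-enzyme buffer wells were negative controls.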
FEN1 inhibitor = inhibitors of human flap endonuclease 1; P39748; Recombinant FEN1 flap cleavage, fluorescence, 15 min; Potency, µM (doses to about 114 µM), inactives show at the highest dose activity change, negative = inhibition, usual class: inhibitors; actives 0.35% (n = 390,000); also: % is scaled to controls: 0 for no effect and ±100 for the full control effect; nearly all actives have a fitted effect of over 65% in size
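Potency values derive from four-parameter Hill fits of normalized qHTS data. The reaction used 10 nM FEN1 preincubated 15 min at room temperature with compound, then 50 nM DNA substrate, read at 0 and 15 min.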
POLI inh = blocks human DNA polymerase iota activity; actives 1% (n = 390,000); AID 588590; Pol iota fluorescent replication assay, 10 min; Potency, µM (titrated, usually from 115 µM), for inactives: at the top dose activity, negative = inhibition, most hits filed as inhibitors
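Fluorescent replication assay read twice, at 0 min and 10 min after adding 50 nM (final) substrate. Enzyme (10 nM) and compounds were first incubated 15 min at room temperature; enzyme-free buffer wells were negative controls.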
WRN helicase inh = inhibitors of human WRN helicase. AID 651768. actives 0.46% (n = 360,000). Potency, µM (titrated, usually from 114 µM), for inactives: top-dose activity change, negative = inhibition, most hits filed as inhibitors. WRN helicase unwinding, fluorescent forked duplex, kinetic; also: % is scaled to controls: 0 for no effect and ±100 for the full control effect; nearly all actives have a fitted effect of over 55% in size
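Enzyme (20 nM final) and test compound sit together 15 min at room temperature before substrate addition. Substrate is a single-forked duplex oligonucleotide (100 nM) labelled with fluorophore and quencher, with 2 mM ATP; helicase unwinding raises red fluorescence, read kinetically.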
Pol beta inh = inhibitors of human DNA polymerase beta. Pol beta primer extension/strand displacement, fluorescence kinetic. actives 1.3% (n = 340,000). AID 485314. P06746. Potency, µM (highest dose often 114 µM), inactives show at the top dose activity change, negative = inhibition, usual class: inhibitors; also: % is scaled to controls: 0 for no effect and ±100 for the full control effect
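Preincubation: enzyme (10 nM) with compound, 15 min, RT. Reaction: substrate added to 50 nM final. Reads: 0 and 10 min. Analysis: normalized, Hill fit.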
Pol eta inh = blocks human DNA polymerase eta activity; Q9Y253; recombinant Pol eta, fluorescent DNA replication assay; Potency, µM (top dose mostly 114 µM), for inactives: at the top dose activity change, negative = inhibition, usual class: inhibitors; actives 1.2% (n = 390,000); also: % is scaled to controls: 0 for no effect and ±100 for the full control effect
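Fluorescent replication assay: 50 nM final substrate added after a 15 min room-temperature compound preincubation with 10 nM enzyme. Signal taken at 0 min and again at 10 min.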
Active calls of the source: *; ? = inconclusive; nt = no result shown; ! = not active in a repeat; [ ] = another dose, or the depositor's remark. A selection: hits, their analogues and other compounds. The true share with any hit is near 2.4%. Calls follow the shape of the dose curve; as a rule, active = well fitted curve in the direction sought with a large enough effect; inconclusive = small, poorly fitted or top-dose-only effect, or another doubt; inactive = no such curve, though single readings can be large; an effect the other way counts as inactive or inconclusive. Potency is read from the fitted curve at half-maximal effect.

SMILES	Pol kappa inh	FEN1 inhibitor	POLI inh	WRN helicase inh	Pol beta inh	Pol eta inh
CC(C)(C=O)C1=CC(=O)c2ccccc2C1=O	3.9%	?	?	50.1µM*	0.4%	?
O=C(Nc1ccc2nc(-c3cccs3)[nH]c2c1)c1cccs1	-10.5%	-10.3%	?	-35.1%	3.4%	?
Cc1ccc(OCCSc2nc(-c3ccccc3C)nc3cc(=O)[nH]n23)cc1Cl	?	?	?	nt	?	89.1µM*
NNC(=O)c1ccc(C(=O)N(c2ccccc2)c2ccccc2)cc1	-12.1%	7.5%	5.1%	nt	nt	nt
CCNC(=S)N=Nc1c(O)[nH]c2ccc([N+](=O)[O-])cc12	?	-6.8%	106.5%	?	?	-2.5%
CSC[C@H](NC(=O)Cc1c(C)c2cc3c(C)c(C)oc3cc2oc1=O)C(=O)N[C@@H](Cc1ccccc1)C(=O)O	1.6%	2.4%	5.8%	-3.5%	8.6%	-1.1%
COC(=O)c1nc(NC(=O)c2ccc(Br)cc2)n[nH]1	-12.0%	1.4%	-3.3%	-17.7%	12.8%	-2.6%
O=[N+]([O-])c1cccc2cn[nH]c12	-11.3%[60.1 µM]	?	-8.6%	4.1%	-0.6%	-10.4%
O=C(NCc1ccco1)c1c(Cl)cccc1Cl	nt	nt	nt	15.5%	nt	5.1%
O=C(NCCc1ccccc1)C1CC(=O)N(C2CCCCCC2)C1 (configuration not stated)	0.0%	-14.9%	79.4µM*	-4.3%	-6.8%	4.5%
CC(C)C[C@H](NC(=O)CNC(=O)[C@H](C)NC(=O)[C@H](CC(C)C)NC(=O)[C@H](CCCNC(=N)N)NC(=O)[C@H](Cc1cnc[nH]1)NC(=O)[C@@H](NC(=O)[C@@H](N)C(C)C)[C@@H](C)O)C(=O)N[C@@H](CC(C)C)C(=O)N[C@@H](CO)C(=O)N[C@@H](CCCNC(=N)N)C(=O)N[C@@H](CO)C(=O)NCC(=O)NCC(=O)N[C@H](C(=O)N[C@H](C(=O)N[C@@H](CCCCN)C(=O)N[C@@H](CC(N)=O)C(=O)N[C@@H](CC(N)=O)C(=O)N[C@@H](Cc1ccccc1)C(=O)N[C@H](C(=O)N1CCC[C@H]1C(=O)N[C@H](C(=O)N[C@@H](CC(N)=O)C(=O)N[C@H](C(=O)NCC(=O)N[C@@H](CO)C(=O)N[C@@H](CCCCN)C(=O)N[C@@H](C)C(=O)N[C@@H](Cc1ccccc1)C(N)=O)C(C)C)[C@@H](C)O)C(C)C)C(C)C)C(C)C	12.6%[60.1 µM]	nt	nt	nt	nt	nt
Cc1ccc(S(=O)(=O)N2CCCCC2)cc1C(=O)Nc1ncn[nH]1	nt	nt	nt	nt	25.1µM*	nt
Cc1nn2c(C)c(C(=O)NC(C)(C)C)cnc2c1-c1ccc(F)cc1	0.0%	11.6%	14.9%	nt	9.0%	-6.4%
COc1cc(N2C(=O)C=CC2=O)ccc1N1C(=O)C=CC1=O	39.8µM*	50.1µM*	39.8µM*	20µM*	nt	25.1µM*
COc1ccc2ccc3c(c2c1)N=C[C@]1(O3)N(C)c2ccccc2C1(C)C	-7.6%	?	?	11.2µM*	13.6%	70.8µM*
Cc1c(C(=O)OCc2ccccc2)[nH]c2c1C(=O)CC(c1ccco1)C2 (configuration not stated)	?	?	-92.7%	50.1µM*	11.2µM*	22.4µM*
Cc1cc(C)c2c(n1)NCCC2	7.4%	10.5%	-13.1%	nt	nt	nt
Cc1c(C)c2c(c(C)c1O)CCC(C)(COc1ccc(Cc3sc(=O)[nH]c3O)cc1)O2 (configuration not stated)	-15.4%[60.1 µM]	nt	nt	nt	nt	nt
CC(C)COc1ccc(CC(=O)NO)cc1	-15.8%	1.0%	48.2%	nt	nt	nt
Clc1ccc[n+](CCCCC[n+]2cccc(Cl)c2)c1	9.7%	?	-16.2%	nt	nt	nt
O=C(CCc1nc2sc3c(c2c(=O)[nH]1)CCCC3)Nc1ccccc1Cl	?	-2.0%	44.7µM*	?	nt	?
NC(=O)CN1CCN(C(=O)NC2CCCCC2)CC1	21.7%	28.9%	11.6%	-1.3%	31.6µM*	-8.8%
COc1ccc2nc(C)cc(N/N=C/c3ccc(F)cc3)c2c1	-12.8%	?	-19.9%	4.8%	-2.7%	-5.1%
CCCCN(CC)C(=O)Cc1c(C(=O)O)[nH]c2ccc(Cl)cc12	-13.8%	-3.8%	0.2%	-3.2%	3.2%	-11.0%
Cc1ccc2[nH]c(=O)c(CN(CCCO)Cc3nnnn3Cc3ccccc3)cc2c1	-3.3%	-19.6%	-16.5%	nt	nt	nt
SMILES	Pol kappa inh	FEN1 inhibitor	POLI inh	WRN helicase inh	Pol beta inh	Pol eta inh
C#CCn1cc(/C=N/NC(=O)COc2cccc3cccnc23)c2ccccc21	?	-6.2%	22.4µM*	?	?	?
COc1cccc(/C=N/NC(=O)c2ccc(N3CCCC3=O)cc2)c1	?	-10.6%	?	-3.6%[57.1 µM]	25.1µM*	-3.2%
Cc1cccc(N2CCN(S(=O)(=O)c3ccc(-c4cc(C(F)(F)F)on4)s3)CC2)c1C	21.6%	-9.9%	4.4%	nt	21.5%	-4.1%
C/C(=N\Nc1ccc(C(=O)c2c(C)cc3ccccn23)cc1[N+](=O)[O-])c1ccc(O)cc1	-11.4%	5.0%	3.0%	9.5%	1.5%	-1.4%
Cc1ccc(-c2cn(-c3cccc(Cl)c3)c(S(=O)(=O)CC(=O)Nc3cccc(C)c3)n2)cc1	-5.4%	-5.9%	70.8µM*	nt	12.5%	-2.1%
CCC(=O)N1CCc2cc(S(=O)(=O)NCCC(=O)Nc3cc(C)ccc3OC)ccc21	-18.8%	17.0%	6.4%	nt	5.9%	-19.0%
C/C(CC(=O)Nc1ccc2ccccc2c1)=N\NC(=O)c1ccc(O)c(O)c1	79.4µM*	0.7%	?	-9.4%[11.6 µM]	3.55µM*	?
Cc1ccc(CN(C(=O)c2ccccc2F)c2ccccn2)o1	?	-13.8%	79.4µM*	nt	56.2µM*	-23.3%
CN(C)c1ccc(/C=C/c2ccnc3ccc([N+](=O)[O-])cc23)cc1	6.8%	13.2%	?	nt	nt	nt
Cc1ccc(C)c(N2CCN(C(=O)c3ccc(CS(=O)(=O)c4ccccc4C)o3)CC2)c1	-10.1%	-5.8%	9.7%	-17.9%	?	-28.4%
CCn1c(C)c(C)c2cc(C(=O)NCCCN3CCCCCC3)ccc21	-12.0%	7.3%	89.1µM*	-1.5%[11.6 µM]	5.1%	-6.4%
Cc1ccc2c(c1)N(CC(=O)Nc1c(C)cccc1C)C(=O)c1cccnc1O2	-21.2%	-3.4%	44.8%	10.8%	0.4%	-0.8%
O=C(/C=C/c1cccnc1)c1cc(F)ccc1O	15.0%	-5.4%	38.2%	2.0%	27.2%	-5.0%
CC1=NN(c2ccc(C)cc2C)C(=O)C1C(c1ccccc1O)C1C(=O)N(c2ccc(C)cc2C)N=C1C (configuration not stated)	-10.8%	-9.4%	0.891µM*	-10.6%[57.1 µM]	39.2%	-9.4%
CCCCC/C=C\C[C@@H](O)/C=C/C=C\C/C=C\CCCC(=O)O	-10.4%[19.4 µM]	nt	nt	nt	nt	nt
Cn1c2ccccc2c(=O)c2c(=O)n(C3CCCCCC3)c(C3CCCCC3)nc21	-8.3%	1.0%	6.3%	-27.1%	15.3%	?
COc1cc(OC)c2c(-c3ccccc3)cc(=O)oc2c1C(CC(=O)N1CCN(c2ccccc2)CC1)c1ccc2c(c1)OCO2 (configuration not stated)	nt	nt	nt	nt	50.1µM*	nt
COc1cc2c(NC3CCN(C)CC3)nc(N3CCCN(C)CC3)nc2cc1OCCCCCC(N)=O	-6.5%	0.0%	-10.0%	nt	nt	nt
O=C(Cc1ccc(S(=O)(=O)N2CCCC2)s1)N1CCN(c2ccccc2)CC1	0.4%	4.6%	54.5%	-3.7%	31.6µM*	-9.1%
O=c1cc(/C=C/c2ccc([N+](=O)[O-])cc2)c2ccccc2[nH]1	-0.6%	-10.4%	-2.2%	nt	nt	nt
S=c1[nH]nc(-c2ccc(Cl)cc2)n1/N=C/C=C/c1ccco1	-20.4%	-14.9%	-12.1%	-26.4%	25.1µM*	?

High-throughput results (PubChem)
